The values that follow come from PubChem BioAssay (EPA / NIEHS).

The nature of assay [1]: ATG_XTT_Cytotoxicity: Cytotoxicity Assessment in the Attagene TRANS-FACTORIAL HepG2 Assay (AID 2283584). Summed up: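 XTT readout of cell number in transfected HepG2 cells, 24 h post-dosing; DMSO serves as negative control and baseline, with activity taken as loss of viability signal.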
Read-out in assay [2]: sulfotransferase 2A1 (SULT2A1), SULT2A1 (gene 6822)
The assay can be described thus: LTEA_HepaRG_SULT2A1: Life Technologies and Expression Analysis (LTEA) Assay for sulfotransferase 2A1 (SULT2A1) using HepaRG (AID 2283531; active means hit-call score of the fitted dose curve at least 0.9, where 1 is the maximum; inactive means score below 0.9). As to conditions: mRNA level, 48 h; actives raise or lower the signal. The procedure, abridged:
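HepaRG, 48 h chemical exposure, 8-pt half-log curve from 100 uM in 0.5% DMSO, duplicates. Readout: TaqMan qRT-PCR of SULT2A1 mRNA, housekeeping-normalized. Bidirectional fit vs DMSO baseline.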

Read-out in assay [3]: Transforming Growth Factor (TGFA), TGFA (gene 7039)
The assay can be described thus: LTEA_HepaRG_TGFA: Life Technologies and Expression Analysis (LTEA) Assay for Transforming Growth Factor (TGFA) using HepaRG (AID 2283532; active means hit-call score of the fitted dose curve at least 0.9, where 1 is the maximum; inactive means score below 0.9). As to conditions: mRNA level, 48 h; actives raise or lower the signal. Summed up:
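HepaRG (human liver line), 48 h exposure, 8 conc. half-log down from 100 uM, 0.5% DMSO vehicle, duplicates; serum-free induction medium. TGFA mRNA by TaqMan qRT-PCR, ACTB/GAPDH/POLR2A normalization; gain/loss fit vs DMSO.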

Read-out in assay [4]: Transforming Growth Factor (TGFB1), TGFB1 (gene 7040)
The assay can be described thus: LTEA_HepaRG_TGFB1: Life Technologies and Expression Analysis (LTEA) Assay for Transforming Growth Factor (TGFB1) Transporter using HepaRG (AID 2283533; active means hit-call score of the fitted dose curve at least 0.9, where 1 is the maximum; inactive means score below 0.9). As to conditions: mRNA level, 48 h; actives raise or lower the signal. The procedure, abridged: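 qRT-PCR readout of TGFB1 transcript in HepaRG lysates, normalized to three housekeeping genes; gain or loss of signal fitted relative to 0.5% DMSO vehicle. Exposure: 48 h, 8-point curve from 100 uM, duplicate wells.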

Read-out in another assay: TIMP1, TIMP1 (gene 7076)
The assay can be described thus: LTEA_HepaRG_TIMP1: Life Technologies and Expression Analysis (LTEA) Assay for TIMP1 using HepaRG (AID 2283534; active means hit-call score of the fitted dose curve at least 0.9, where 1 is the maximum; inactive means score below 0.9). As to conditions: mRNA level, 48 h; actives raise or lower the signal. The procedure, abridged: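 HepaRG, 48 h exposure, 8-pt half-log series from 100 uM in 0.5% DMSO, duplicates; TIMP1 transcript by Fluidigm qRT-PCR, housekeeping-normalized; bidirectional curve fit vs DMSO baseline.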

Read-out in assay [5]: Tumor necrosis factor receptor 1 (TNFRSF1A), TNFRSF1A (gene 7132)
The assay can be described thus: LTEA_HepaRG_TNFRSF1A: Life Technologies and Expression Analysis (LTEA) Assay for Tumor necrosis factor receptor 1 (TNFRSF1A) using HepaRG (AID 2283535; active means hit-call score of the fitted dose curve at least 0.9, where 1 is the maximum; inactive means score below 0.9). As to conditions: mRNA level, 48 h; actives raise or lower the signal. Summed up: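 HepaRG, 48 h plating then 48 h chemical exposure, serum-free induction media; 8-pt CRC from 100 uM, half-log, 0.5% DMSO vehicle, duplicates. Readout: TaqMan qRT-PCR (Fluidigm), housekeeping-gene normalized; bidirectional fit vs DMSO.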

Read-out in assay [6]: Thyroid Hormone Responsive (THRSP), THRSP (gene 7069)
The assay can be described thus: LTEA_HepaRG_THRSP: Life Technologies and Expression Analysis (LTEA) Assay for Thyroid Hormone Responsive (THRSP) using HepaRG (AID 2283536; active means hit-call score of the fitted dose curve at least 0.9, where 1 is the maximum; inactive means score below 0.9). As to conditions: mRNA level, 48 h; actives raise or lower the signal. The procedure, abridged: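 mRNA induction or loss relative to 0.5% DMSO vehicle was fitted bidirectionally across an eight-point curve whose highest exposure was 100 uM. Human HepaRG liver cells received chemicals in duplicate over 48 h before RNA extraction.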

Read-out in assay [7]: Cellular tumor antigen p53 (Homo sapiens) (UniProt P04637)
The assay can be described thus: LTEA_HepaRG_TP53: Life Technologies and Expression Analysis (LTEA) Assay for Tumor Protein P53 (TP53) using HepaRG (AID 2283537; active means hit-call score of the fitted dose curve at least 0.9, where 1 is the maximum; inactive means score below 0.9). As to conditions: mRNA level, 48 h; actives raise or lower the signal. Summed up: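 Gain or loss of TP53 mRNA signal is scored relative to 0.5% DMSO after 48 h chemical treatment of HepaRG liver cells, tested in duplicate at eight half-log concentrations up to 100 uM.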

Read-out in assay [8]: UDP glucuronosyltransferase (UGT1A1), UGT1A1 (gene 54658)
The assay can be described thus: LTEA_HepaRG_UGT1A1: Life Technologies and Expression Analysis (LTEA) Assay for UDP glucuronosyltransferase (UGT1A1) using HepaRG (AID 2283538; active means hit-call score of the fitted dose curve at least 0.9, where 1 is the maximum; inactive means score below 0.9). As to conditions: mRNA level, 48 h; actives raise or lower the signal. Summed up:
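HepaRG cells, 0.5% DMSO vehicle, 48 h exposure in serum-free induction medium to 8-point half-log series topping at 100 uM, in duplicate. UGT1A1 mRNA by Fluidigm qRT-PCR, normalized to ACTB/GAPDH/POLR2A; bidirectional fit versus DMSO.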

Read-out in assay [9]: UDP glucuronosyltransferase (UGT1A6), UGT1A6 (gene 54578)
The assay can be described thus: LTEA_HepaRG_UGT1A6: Life Technologies and Expression Analysis (LTEA) Assay for UDP glucuronosyltransferase (UGT1A6) using HepaRG (AID 2283539; active means hit-call score of the fitted dose curve at least 0.9, where 1 is the maximum; inactive means score below 0.9). As to conditions: mRNA level, 48 h; actives raise or lower the signal. Summed up:
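qRT-PCR readout of UGT1A6 mRNA (normalized to ACTB/GAPDH/POLR2A) in differentiated HepaRG cells after 48 h chemical exposure; 8 concentrations, top 100 uM, half-log steps, 0.5% DMSO. Bidirectional curve fit relative to DMSO baseline.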

Read-out in assay [10]: X-box binding protein 1 (XBP1), XBP1 (gene 7494)
The assay can be described thus: LTEA_HepaRG_XBP1: Life Technologies and Expression Analysis (LTEA) Assay for X-box binding protein 1 (XBP1) using HepaRG (AID 2283540; active means hit-call score of the fitted dose curve at least 0.9, where 1 is the maximum; inactive means score below 0.9). As to conditions: mRNA level, 48 h; actives raise or lower the signal. The procedure, abridged: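 HepaRG, 48 h exposure, 8-pt half-log CRC top 100 uM, 0.5% DMSO vehicle, duplicates. Readout: TaqMan qRT-PCR of XBP1 mRNA, housekeeping-normalised (ACTB/GAPDH/POLR2A); bidirectional fit vs DMSO baseline.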

Assay [11] can be described thus: LTEA_HepaRG_LDH_cytotoxicity: Cytotoxicity Assessment in the Life Technologies and Expression Analysis (LTEA) Assay (AID 2283563). The procedure, abridged:
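HepaRG (human liver line), 48 h exposure, 8-pt half-log series from 100 uM, 0.5% DMSO vehicle, duplicates. Read-out: LDH in spent medium. Positive-direction fit vs DMSO baseline.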

Assay [12] can be described thus: TOX21_p53_BLA_p2_viability: Viability Assessment in the Tox21 HCT-116 p53 Agonism Beta-lactamase Assay, Phase 2 (AID 2283591).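 Further: compound exposure lasted 16 h at 37 °C; actives lower the ATP signal meaning cytotoxicity.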 Summed up: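 Cytotoxicity readout: CellTiter-Glo ATP luminescence, 30 min at room temperature, after the beta-lactamase read. Cells were HCT116 exposed 16 h at 37C to compounds pin-transferred at 217-fold dilution from DMSO stocks.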
Assay [13] concerns the target Cellular tumor antigen p53 (Homo sapiens) (UniProt P04637). The assay can be described thus: TOX21_p53_BLA_p2_ratio: Tox21 HCT-116 p53 Agonism Beta-lactamase Assay, Ratio, Phase 2 (AID 2283592). The procedure, abridged:
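In this cell-based reporter format, HCT116 cells were dosed with chemicals delivered from DMSO by 217-fold dilution and incubated 16 h at 37C. Emission at 460 and 530 nm after 2 h CCF4-AM loading provided the ratio, fitted upward versus DMSO.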

The nature of assay [14]: TOX21_p53_BLA_p3_viability: Viability Assessment in the Tox21 HCT-116 p53 Agonism Beta-lactamase Assay, Phase 3 (AID 2283593).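 Further: cells exposed to compound for 16 h before reading.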 The procedure, abridged: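 Cellular ATP was quantified by CellTiter-Glo luminescence, read after 30 min at room temperature. Beforehand, HCT116 cells (4000/well) received compound 5 h post-seeding, 217-fold diluted from DMSO, then incubated 16 h at 37C.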

Assay [15] has as its target Cellular tumor antigen p53 (Homo sapiens) (UniProt P04637). The assay can be described thus: TOX21_p53_BLA_p3_ratio: Tox21 HCT-116 p53 Agonism Beta-lactamase Assay, Ratio, Phase 3 (AID 2283596). The procedure, abridged: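 HCT116 p53-bla cells (4000/well) given compound in DMSO (217-fold dilution) after 5 h, incubated 16 h at 37C. CCF4-AM substrate 2 h at room temperature; 460/530 nm emission ratio, gain fitted against DMSO.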

The nature of assay [16]: TOX21_p53_BLA_p4_viability: Viability Assessment in the Tox21 HCT-116 p53 Agonism Beta-lactamase Assay, Phase 4 (AID 2283597).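 Further: hits lower the luminescence signal meaning cytotoxicity.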 Summed up: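 We seeded HCT116 p53 reporter cells at 4000/well and waited 5 h. We then added compounds in DMSO at a 217-fold dilution and incubated for 16 h. Viability was read as CellTiter-Glo luminescence after 30 min at RT.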
In assay [17] the target is Cellular tumor antigen p53 (Homo sapiens) (UniProt P04637). The assay can be described thus: TOX21_p53_BLA_p5_ratio: Tox21 HCT-116 p53 Agonism Beta-lactamase Assay, Ratio, Phase 5 (AID 2283599). Summed up: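 Beta-lactamase reporter ratio (blue 460 nm over green 530 nm, 405 nm excitation) after 2 h CCF4-AM loading, in HCT-116 cells exposed 16 h at 37 C to compounds pinned at 217-fold dilution. Increases relative to DMSO baseline scored.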
Sequence of Cellular tumor antigen p53 (Homo sapiens) (P04637 whole entry, looked up): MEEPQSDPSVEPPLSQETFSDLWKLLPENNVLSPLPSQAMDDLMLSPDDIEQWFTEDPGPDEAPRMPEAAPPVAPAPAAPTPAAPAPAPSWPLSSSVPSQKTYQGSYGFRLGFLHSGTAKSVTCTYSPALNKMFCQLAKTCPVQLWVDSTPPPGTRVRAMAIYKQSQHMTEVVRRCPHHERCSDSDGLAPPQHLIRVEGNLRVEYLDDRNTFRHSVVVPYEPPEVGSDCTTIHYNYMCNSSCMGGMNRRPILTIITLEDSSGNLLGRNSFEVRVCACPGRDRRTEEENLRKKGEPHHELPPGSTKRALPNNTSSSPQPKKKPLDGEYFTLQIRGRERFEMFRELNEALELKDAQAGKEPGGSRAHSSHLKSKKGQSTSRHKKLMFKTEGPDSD

Assay [18] in a line: TOX21_p53_BLA_p5_viability: Viability Assessment in the Tox21 HCT-116 p53 Agonism Beta-lactamase Assay, Phase 5 (AID 2283600). Summed up: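 Compounds, pinned from DMSO at 217-fold dilution, were left on the cells for 16 h. The viability endpoint was ATP content measured by CellTiter-Glo luminescence, where falling signal reflects cytotoxicity.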
Assay [19] addresses Cellular tumor antigen p53 (Homo sapiens) (UniProt P04637). The assay can be described thus: TOX21_p53_BLA_p4_ratio: Tox21 HCT-116 p53 Agonism Beta-lactamase Assay, Ratio, Phase 4 (AID 2283601). The procedure, abridged:
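Signal is the blue/green (460nm/530nm) ratio of cleaved versus uncleaved CCF4-AM substrate, read after 2 h substrate loading. Cells were HCT116 carrying the p53-responsive beta-lactamase reporter, dosed 16 h at 37C, 5% CO2; CellTiter-Glo measured in parallel.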

Inconclusive results are not listed. More than one record can exist for a structure, and the calls need not agree. The source made the active and inactive calls. How the source made its calls, unless noted: active means hit-call score of the fitted dose curve at least 0.9, where 1 is the maximum; inconclusive means response in the unintended direction; inactive means score below 0.9.

Turning to `CCOC(=O)CN`, the outcome in assay [1] was inactive.
As to `C=CC(=C)CCCC(C)(C)OC(C)=O`, the molecule was classed as inactive in assay [1].
Still for that read-out and setting: in the case of `CCCC(O)C(O)CO` (configuration not stated) it was “inactive”.
As for `CCCCOCC`, the molecule was called inactive in assay [1].
Take `CCOC(=O)CC(C)O` (configuration not stated): the molecule was classed as inactive in assay [1].
Still for that read-out and setting: in the case of `CCCCCCCC/C=C\CCCCCCCC(=O)OCC` it was “inactive”.
In the case of `C=C(C)C1CC=C(C)C(=O)C1` (configuration not stated), the outcome in [1] was inactive.
As for `CC=Cc1ccc(OC)c(OC)c1`, in [1], the outcome was inactive.
Consider `COc1cc(Cl)c(OC)cc1N`, for which the result in assay [1] was inactive.
Take `CCCCCCCCCCCCS(=O)(=O)Cl`: the result in [1] was inactive.
On the same count and under the same terms, in the case of `Nc1ccc(Cl)c([N+](=O)[O-])c1` it was “inactive”.
As for `CS(=O)(=O)OCCCCOS(C)(=O)=O`, the outcome in assay [2] is “inactive”; in assay [3], “inactive”; in assay [4] it was “inactive”; in the assay with TIMP1, TIMP1 (gene 7076) it was “inactive”; in [5], “inactive”; in assay [6], “inactive”. The call in [7], in assay [8], in [9], in [10], in assay [11] and in assay [1] was inactive. Further, the molecule was classed as inactive in assay [12], in [13], in [14], in [15], in [16] and in [17]. Moreover, the call in assay [18] and in [19] was inactive. Moreover, the AC50 in assay [14] was 0.0231 nM (active).
